Bioassay records (PubChem)
Sampled rows, rich in hits. Any-hit rate of the full collection: about 12%.
JMJD2A Tudor inh: JMJD2A Tudor domain (human) inhibition; O75164; AlphaScreen JMJD2A-Tudor / H3K4me3 peptide binding; Potency, µM (doses to about 114 µM), without a hit: top-dose activity change, negative = inhibition, hits mostly inhibitors; hit rate 4.4% among 390,000; AID 504339; note: % is set by controls: 0 for no effect and ±100 for the full control effect; nearly all actives have a fitted effect of over 50% in size
Sfp inh: Sfp phosphopantetheinyl transferase inhibition; Potency, µM, inactives show largest response in the series, negative = inhibition, most hits filed as inhibitors; hit rate 3.5% among 310,000; Biochemical Sfp PPTase activity, qHTS;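 note: the enzyme is Sfp with the accession as filed and its product quenches rhodamine fluorescence; 0% = enzyme reaction without inhibitor and -100% = no enzyme wells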
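With Hepes-Na pH 7.6 buffer containing 10 mM MgCl2, Sfp (15 nM) modified BHQ-2-YbbR (12.5 uM) using rhodamine-CoA (5 uM). Two reads 30 minutes apart at 525/598 nm yielded each well's rate.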
HP1b binding inh: blocks HP1-beta chromodomain binding to methylated histone tails. hit rate 0.56% among 390,000. AlphaScreen HP1-beta / biotin-H3K9me3 peptide binding. Potency, µM (titrated, usually from 114 µM), for inactives: top-dose activity change, negative = inhibition, hits mostly inhibitors. P83916. AID 540317; note: nearly all actives have a fitted effect of over 70% in size
Target sequence (P83916 whole entry, looked up): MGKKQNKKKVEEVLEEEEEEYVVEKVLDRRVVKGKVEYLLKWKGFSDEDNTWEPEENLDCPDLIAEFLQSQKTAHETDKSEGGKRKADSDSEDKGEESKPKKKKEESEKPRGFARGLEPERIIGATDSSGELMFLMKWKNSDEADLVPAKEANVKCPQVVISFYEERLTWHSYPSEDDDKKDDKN
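Compound inhibition of the preformed complex between 50 nM HP1-beta and 50 nM biotinylated H3K9me3 peptide was read by AlphaScreen. Buffer was PBS pH 7.4 with 0.01% Tween-20. Incubations ran 30 min at room temperature, with 10 ug/mL donor/acceptor beads.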
G9a inh: inhibitors of human histone lysine methyltransferase G9a; Q96KQ7; G9a H3K9 monomethylation, AlphaScreen, 2 h; Potency, µM (highest dose often 102 µM), for inactives: at the top dose activity, negative = inhibition, hits mostly inhibitors; hit rate 8.8% among 350,000; AID 504332; note: % is set by controls: 0 for no effect and ±100 for the full control effect; nearly all actives have a fitted effect of over 75% in size
Target sequence (Q96KQ7 913-1193 limits assumed): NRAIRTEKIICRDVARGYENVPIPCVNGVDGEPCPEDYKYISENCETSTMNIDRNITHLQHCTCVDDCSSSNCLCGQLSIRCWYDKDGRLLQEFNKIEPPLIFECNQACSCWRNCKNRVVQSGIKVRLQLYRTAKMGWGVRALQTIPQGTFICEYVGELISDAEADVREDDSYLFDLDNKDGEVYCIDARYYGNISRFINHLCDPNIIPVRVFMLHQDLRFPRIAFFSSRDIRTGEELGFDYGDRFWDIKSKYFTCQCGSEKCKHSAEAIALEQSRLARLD
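Quantitative HTS format: methyltransferase activity on a biotin-tagged H3K9 peptide is measured by AlphaScreen, using a rabbit anti-monomethyl-H3K9 antibody with streptavidin donor and anti-IgG acceptor beads. Final levels are 20 nM enzyme, 500 nM peptide, 20 uM SAM; 2 h RT.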
BAZ2B inh: blocks human BAZ2B; AlphaScreen BAZ2B-H3K14Ac peptide displacement; Potency, µM (top dose mostly 114 µM), inactives show at the top dose activity change, negative = inhibition, usual class: inhibitors; hit rate 4.4% among 360,000; Q9UIF8; note: % is set by controls: 0 for no effect and ±100 for the full control effect; nearly all actives have a fitted effect of over 60% in size
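BAZ2B (50 nM) with biotin-H3(5-23)K14Ac peptide (50 nM) in PBS pH 7.4, 0.01% Tween-20, preformed 30 min, then compound 30 min at room temperature; top concentration 110uM. AlphaScreen streptavidin donor/nickel chelate acceptor beads (10 ug/mL final), 20 min dark, signal read.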
L3MBTL1 block: blocks human L3MBTL1. hit rate 0.66% among 230,000. Potency, µM (highest dose often 57.1 µM), without a hit: top-dose activity, negative = inhibition, hits mostly inhibitors. AID 485360. AlphaScreen L3MBTL1–H3K9me1 peptide binding; note: % is set by controls: 0 for no effect and ±100 for the full control effect; nearly all actives have a fitted effect of over 60% in size
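First, the protein-peptide complex forms for 30 min at room temperature (L3MBTL1 50 nM, biotinylated H3K9me1 peptide 75 nM). Next, compounds are pin-transferred and incubated 30 min. Finally, AlphaScreen beads are added and read after 30 min.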
The depositor's hits bear a star; [ ] = remark or other dose. Calls come from the whole dose curve; as a rule, active = well fitted curve in the direction sought with a large enough effect; inconclusive = small, poorly fitted or top-dose-only effect, or another doubt; inactive = no such curve, though single readings can be large; an effect the other way counts as inactive or inconclusive. Potency is the fitted concentration of half-maximal effect.

How did CC[C@H](C)[C@H](NC(=O)[C@H](CCC(=O)O)NC(=O)[C@@H](N)CO)C(=O)N[C@@H](CCC(N)=O)C(=O)N[C@@H](CC(C)C)C(=O)N[C@@H](CCSC)C(=O)N[C@@H](Cc1cnc[nH]1)C(=O)N[C@@H](CC(N)=O)C(=O)N[C@@H](CC(C)C)C(=O)NCC(=O)N[C@@H](CCCCN)C(=O)N[C@@H](Cc1cnc[nH]1)C(=O)N[C@@H](CC(C)C)C(=O)N[C@@H](C)C(=O)N[C@@H](CO)C(=O)N[C@H](C(=O)N[C@@H](CCC(=O)O)C(=O)N[C@@H](CCCNC(=N)N)C(=O)N[C@@H](CCSC)C(=O)N[C@@H](CCC(N)=O)C(=O)N[C@@H](Cc1c[nH]c2ccccc12)C(=O)N[C@@H](CC(C)C)C(=O)N[C@@H](CCCNC(=N)N)C(=O)N[C@@H](CCCCN)C(=O)N[C@@H](CCCCN)C(=O)N[C@@H](CC(C)C)C(=O)N[C@@H](CCC(N)=O)C(=O)N[C@@H](CC(=O)O)C(=O)N[C@H](C(=O)N[C@@H](Cc1cnc[nH]1)C(=O)N[C@@H](CC(N)=O)C(=O)N[C@@H](Cc1ccccc1)C(=O)O)C(C)C)C(C)C do in these assays?
Sfp inh: 3%

How did CCN(CC)c1ccc(C=Nc2ccc(C)cc2)c(O)c1 do in these assays?
JMJD2A Tudor inh: -2%; Sfp inh: -17%; HP1b binding inh: 72%; G9a inh: inconclusive; BAZ2B inh: 14%; L3MBTL1 block: 1%

Results for Cc1ccc(Cl)cc1N1CCN(CCCNC(=O)c2ccc3nc(N4CCCCC4)sc3c2)CC1 ?
JMJD2A Tudor inh: inconclusive; HP1b binding inh: -9%; G9a inh: -8%[59 µM]; BAZ2B inh: 4%

How did C=C(C)C(=O)OC[C@@H]1CCC[N@+]2(C)CCCCC12 (stereo partly drawn) do in these assays?
Sfp inh: -14%

What do the screens show for `COc1ccc(/C=C(\C#N)c2nc(-c3cc4c(ccc5ccccc54)oc3=O)cs2)cc1O`?
JMJD2A Tudor inh: -17%; HP1b binding inh: 13%; G9a inh: 2%[59 µM]; BAZ2B inh: -1%

How did Cc1cc2c(c(=O)o1)C1O[C@](c3ccsc3)(Cc3ccccc31)O2 do in these assays?
Sfp inh: 1%; G9a inh: inconclusive; BAZ2B inh: inconclusive

How did O=C(CSc1nc2scc(-c3ccccc3)c2c(=O)[nH]1)N1CCCCC1 do in these assays?
JMJD2A Tudor inh: -9%; Sfp inh: -9%; HP1b binding inh: 14%; G9a inh: 50µM*; BAZ2B inh: -27%; L3MBTL1 block: -8%

Results for COc1ccc2[nH]c(=O)c(CN(CCc3ccccc3)Cc3nnnn3CC3CCCO3)cc2c1 (stereo not drawn) ?
JMJD2A Tudor inh: -20%; Sfp inh: 50µM*; HP1b binding inh: 13%; G9a inh: 8.9µM*; BAZ2B inh: -17%; L3MBTL1 block: -15%

Results for COc1ccc(-c2nc3cnc(N4CCOCC4)nc3n(CCC#N)c2=O)cc1 ?
Sfp inh: 19%; G9a inh: -6%[12.7 µM]

What do the screens show for `COC(=O)c1ccc(N2C(=O)CC(N(C)CCc3ccc(OC)c(OC)c3)C2=O)cc1` (stereo not drawn)?
JMJD2A Tudor inh: -8%; Sfp inh: -14%; HP1b binding inh: 39%; G9a inh: 35µM*; BAZ2B inh: 1%; L3MBTL1 block: 0%

What do the screens show for `Nc1c(-c2ccccc2)sc2ccc3ccccc3[n+]12`?
JMJD2A Tudor inh: 5%; Sfp inh: 35µM*; HP1b binding inh: 27%; G9a inh: 1µM*; BAZ2B inh: -37%

What do the screens show for `Cc1cc(C)cc(OCC(=O)Nc2ccc(N3CCCC3)cc2)c1`?
JMJD2A Tudor inh: inconclusive; Sfp inh: 56µM*; HP1b binding inh: -36%; G9a inh: -11%[59 µM]; BAZ2B inh: -30%; L3MBTL1 block: -14%

What do the screens show for `O=C(O)CCN1c2ccccc2Sc2ccccc21`?
JMJD2A Tudor inh: -5%; Sfp inh: 17%; HP1b binding inh: 37%; G9a inh: -41%[12.7 µM]; BAZ2B inh: inconclusive; L3MBTL1 block: 1%

Results for O=C(CCNS(=O)(=O)c1ccc2c(c1)CCCC(=O)N2)NCc1ccc(Cl)cc1 ?
JMJD2A Tudor inh: -10%; HP1b binding inh: 25%; G9a inh: -4%[59 µM]; BAZ2B inh: 8%[57.1 µM]

Results for CCOc1ccc(-n2c(=O)c3c(C)c(C)sc3n(Cc3cc(=O)n4cc(Cl)ccc4n3)c2=O)cc1 ?
JMJD2A Tudor inh: -10%; HP1b binding inh: 23%; G9a inh: 5%[59 µM]; BAZ2B inh: 2%

How did COc1ccc(CNc2ncnc3c2nnn3C)cc1 do in these assays?
JMJD2A Tudor inh: -14%; HP1b binding inh: 36%; G9a inh: 6%[59 µM]; BAZ2B inh: 0%

What do the screens show for `O=C(OCC(=O)N1CCN(C(=O)c2ccco2)CC1)c1cc(-c2ccco2)nc2ccccc12`?
JMJD2A Tudor inh: 40µM*; Sfp inh: -103%; HP1b binding inh: 32µM*; BAZ2B inh: 20µM*; L3MBTL1 block: 8.9µM*

What do the screens show for `COc1ccc2c(c1)O/C(=C\c1ccco1)C2=O`?
JMJD2A Tudor inh: inconclusive; Sfp inh: 4.5µM*; HP1b binding inh: inconclusive; BAZ2B inh: 14µM*

Results for O=C(CN1CCOCC1)NNC(=O)c1ccc([N+](=O)[O-])cc1 ?
JMJD2A Tudor inh: 4%; Sfp inh: -3%; HP1b binding inh: 6%[57 µM]; G9a inh: 50µM*; BAZ2B inh: -19%

How did CN1c2ccccc2Sc2cc(N)ccc21 do in these assays?
JMJD2A Tudor inh: 32µM*; Sfp inh: -13%; HP1b binding inh: inconclusive; G9a inh: 1.1µM*; BAZ2B inh: 28µM*; L3MBTL1 block: inconclusive

Results for Cc1nc(NC(=O)c2ccccc2)sc1-c1csc(Nc2ccc(C(=O)O)cc2)n1 ?
JMJD2A Tudor inh: 22µM*; Sfp inh: -23%; HP1b binding inh: 40µM*; BAZ2B inh: 10µM*

Results for Cc1c(NC(=O)CC(=O)Nc2c(C)n(C)n(-c3ccccc3)c2=O)c(=O)n(-c2ccccc2)n1C ?
JMJD2A Tudor inh: -15%; Sfp inh: 16%; HP1b binding inh: 12%; G9a inh: 2%[59 µM]; BAZ2B inh: -6%; L3MBTL1 block: 0%

What do the screens show for `Cc1ccc(OCC(=O)Nc2ccc3c(c2)C(=O)NC3=O)cc1`?
JMJD2A Tudor inh: inconclusive; Sfp inh: 1%; HP1b binding inh: 23%; BAZ2B inh: -24%

What do the screens show for `O=C(NCCCc1cnc[nH]1)NCCCN(Cc1ccc(Cl)cc1)c1ccc(Br)cn1`?
JMJD2A Tudor inh: 45µM*; HP1b binding inh: inconclusive

How did Cc1cc2oc(=O)cc(CSc3nnc(C)n3N)c2cc1C(C)C do in these assays?
JMJD2A Tudor inh: -2%; Sfp inh: 8%; HP1b binding inh: 18%; G9a inh: -40%; BAZ2B inh: -2%; L3MBTL1 block: -10%

How did CCc1ccc(NC(=O)CSc2nnc(-c3ccco3)o2)cc1 do in these assays?
JMJD2A Tudor inh: 3%; Sfp inh: 11%; HP1b binding inh: 51%; G9a inh: 8%; BAZ2B inh: -4%

What do the screens show for `COc1ccc(/C=C2/C(=O)N(c3nc4ccccc4s3)N=C2CSc2ccc(Cl)cc2)cc1`?
JMJD2A Tudor inh: -13%; Sfp inh: -13%; HP1b binding inh: 10%; G9a inh: -4%[59 µM]; BAZ2B inh: -1%; L3MBTL1 block: inconclusive

How did CCCCn1c(=O)[nH]c(=O)c2c1nc(-c1ccc([N+](=O)[O-])cc1)n2CC do in these assays?
JMJD2A Tudor inh: -3%; Sfp inh: 15%; HP1b binding inh: 27%; G9a inh: inconclusive; BAZ2B inh: 20%
